Source: PubChem BioAssay (Tox21)
Inconclusive results are not listed. Calls of active or inactive are those of the source. Calls come from the whole dose curve; as a rule, active = well fitted activation curve with a large enough effect in the repeat runs; inconclusive = weak or mixed curves, or effect the other way; inactive = no such curve, though single readings can be large or run the other way. Residues, ends and D or L forms follow the SMILES beside them.

Assay: qHTS assay to identify small molecule agonists of the retinoic acid receptor (RAR) signaling pathway (AID 1159553)
Conditions: C3RL4 RARE luciferase reporter, agonist, 6 h; series mostly up to 73.3 µM
Excerpt: National Center for Advancing Translational Sciences [NCATS] NIH Chemical Genomics Center [NCGC] U.S. Environmental Protection Agency [EPA] National Institutes of Environmental Health Sciences [NIEHS] National Toxicology Program [NTP] Assay overview: All-trans Retinoic acid (atRA) is the potent natural metabolite of retinol and plays an important role in normal embryonic development and maintenance of cellular phenotype in adult animals. atRA is the activating ligand for the retinoic acid receptors (RARs) which form heterodimers with retinoid X receptors (RXRs) on the retinoic acid response element (RARE). Through activation of the RAR/RXRs nuclear receptors, atRA regulates the transcription of a large number of protein-coding genes and regulatory RNAs. Intracellular levels of atRA are controlled by the retinol signaling pathway (RSP) that regulates the biosynthesis and catabolism of atRA to maintain physiological levels. Chemicals that interfere with the RSP can cause abnormal intracellular levels of atRA and therefore are potential developmental toxicants. To assess compounds for the potential adverse effect on embryonic development through interfering with retinol signaling, a cell-based RARE luciferase reporter gene assay was used. C3RL4 cell line (OARSA/CFSAN/FDA, Laurel, MD) was used to screen Tox21 10K compound library for identifying activators of the RSP.
Assay Protocol Summary: C3RL4 cells were seeded at 1,000/well in 5 uL of assay medium into white solid 1,536-well tissue culture plates (Greiner Bio-One North America Inc. Monroe, NC) using a Multidrop Combi (Thermo Scientific, Waltham, MA) dispenser. After incubation at 37 C and 5% CO2 for an overnight, 23 nL of compounds dissolved in DMSO, positive control or DMSO only were transferred by a Pintool station (Kalypsys, San Diego, CA). After 6 hr incubation at 37 C and 5% CO2, 5 uL of Amplite Luciferase reagent (AAT Bioquest Inc. Sunnyvale, CA) was added to each assay plate using a Flying Reagent Dispenser (FRD) (Aurora Discovery, San Diego, CA). Luminescence was quantified on a ViewLux plate reader (PerkinElmer, Waltham, MA) after 30 min incubation at room temperature.

Row | Structure (SMILES) | outcome
1 | OCCc1ccccc1 | inactive
2 | CC(O)CO (stereo not given) | inactive
3 | CC1(C)[C@@H]2CC[C@@]1(C)C(=O)C2 | inactive
4 | CCC1(c2ccccc2)C(=O)NCNC1=O | inactive
5 | O=C1CN(/N=C/c2ccc([N+](=O)[O-])o2)C(=O)N1 | inactive
6 | COC(=O)[C@H](Cc1ccccc1)NC(=O)[C@@H](N)CC(=O)O (H-Asp-Phe-OMe) | inactive
7 | Nc1ccc(O)c(C(=O)O)c1 | inactive
8 | Nc1ccc(S(=O)(=O)Nc2nccs2)cc1 | inactive
9 | CC(O)CN(CCN(CC(C)O)CC(C)O)CC(C)O (stereo not given) | inactive
10 | CCCCC(CC)COC(=O)/C=C/c1ccc(OC)cc1 (stereo not given) | inactive
11 | Nc1ccc(S(=O)(=O)c2ccc(N)cc2)cc1 | inactive
12 | O=C(O)C(=O)O | inactive
13 | COc1c2occc2cc2ccc(=O)oc12 | inactive
14 | N=C(N)c1ccc(OCCCCCOc2ccc(C(=N)N)cc2)cc1 | inactive
15 | NC(=O)c1ccccc1O | inactive
16 | O=S(=O)(O)NC1CCCCC1 | inactive
17 | Cc1ccccc1C(OCCN(C)C)c1ccccc1 (stereo not given) | inactive
18 | CCCCCCCCCCCCCCCC(=O)O | inactive
19 | CNC[C@H](O)c1cccc(O)c1 | inactive
20 | O=C(C1CCCCC1)N1CC(=O)N2CCc3ccccc3C2C1 (stereo not given) | inactive

Row | Structure (SMILES) | outcome
21 | Cc1cc(=O)n(-c2ccccc2)n1C | inactive
22 | O=C(c1ccccc1)C(O)c1ccccc1 (stereo not given) | inactive
23 | CCOc1ccc(NC(=O)CC(C)O)cc1 (stereo not given) | inactive
24 | Nc1ccc(C(=O)O)cc1 | inactive
25 | CC(C)(Oc1ccc(C2CC2(Cl)Cl)cc1)C(=O)O (stereo not given) | inactive
26 | CC(=O)Nc1nnc(S(N)(=O)=O)s1 | inactive
27 | O=S(=O)(O)c1ccc2cc(O)ccc2c1 | inactive
28 | Cc1noc(NS(=O)(=O)c2ccc(N)cc2)c1C | inactive
29 | O=c1cc[nH]c(=S)[nH]1 | inactive
30 | O=C(O)c1cc(N=Nc2ccc(S(=O)(=O)Nc3ccccn3)cc2)ccc1O | inactive
31 | C1N2CN3CN1CN(C2)C3 | inactive
32 | Cc1ccc(C)c(OCCCC(C)(C)C(=O)O)c1 | inactive
33 | O=C(O)CCC(=O)O | inactive
34 | O=NO | inactive
35 | CC(=O)NS(=O)(=O)c1ccc(N)cc1 | inactive
36 | Cc1ccc(O)cc1 | inactive
37 | O=C(O)CCCCCCCC(=O)O | inactive
38 | CC(O)C(=O)O (stereo not given) | inactive
39 | NS(=O)(=O)c1cc(C(=O)O)c(NCc2ccco2)cc1Cl | inactive
40 | CCCNC(=O)NS(=O)(=O)c1ccc(Cl)cc1 | inactive
